# Rin1-Abl PPI inh: inhibitors of Rin1-Abl protein binding, primary screen, biochemical, TR-FRET. Tyrosine-protein kinase ABL1 (Homo sapiens) + Ras and Rab interactor 1 (Homo sapiens), …. inhibition, % at 7.35 µM. 360,000 compounds, 0.4% hits; in the data active = inhibition above about 5%, passing the limit was not always enough
# LEDGF integ inh: blockers of LEDGF/p75-dependent integrase strand transfer – biochemical, TR-FRET, high throughput, primary screen; HIV-1 integrase (with human LEDGF/p75); TR-FRET IN-LEDGF/p75 DNA integration, Eu/Cy5; inhibition, % at 3.7 µM; 370,000 compounds, 0.64% hits; AID 743269, 2014;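 active = inhibition above the screen-wide mean plus 3 SD, cut at about 13% in these data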;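 note: signal is the Cy5 over europium emission ratio at 671 and 618 nm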
# Neddyl block: inhibitors of cullin neddylation, primary screen, biochemical, TR-FRET, uHTS, NAE and Ubc12; calls only at 25 µM; AID 651699, 2012; 360,000 compounds, 0.58% hits; NEDD8-conjugating enzyme Ubc12 (Homo sapiens) + NEDD8-activating enzyme E1 regulatory …; in the data active = inhibition above about 36%
# proKLK7 act: proKLK7 zymogen activators, primary screen, biochemical, fluorescence intensity | 370,000 compounds, 0.9% hits | AID 652039, 2013 | purified proKLK7, EDANS-DABCYL substrate fluorescence; 100% is mature enzyme control, 0% vehicle | activation, % at 7 µM;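 active = activation above the mean of all tested compounds plus 3 SD, computed per campaign excluding outliers beyond control limits, cut at about 13% in these data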
# MBD2 inh: inhibitors of MBD2 binding to methylated DNA, primary screen, biochemical, TR-FRET, DNA-binding domain, human | AID 686964, 2013 | MBD2 binding to methylated oligonucleotide | 370,000 compounds, 0.31% hits | inhibition, % at 4.4 µM | Methyl-CpG-binding domain protein 2 (Homo sapiens), Q9UBB5; in the data active = inhibition above about 13%
# UHRF1 MBD2 ctr: UHRF1 methylated DNA binding inhibitors, primary screen, counter-screen for MBD2 inhibitor project, biochemical, TR-FRET, human UHRF1, single concentration | E3 ubiquitin-protein ligase UHRF1 (Homo sapiens), Q96T88 | UHRF1 binding to methylated oligo | inhibition, % at 4.4 µM | 370,000 compounds, 0.75% hits; in the data active = inhibition above about 21%;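 note: UHRF1 SRA domain binding a hemimethylated CpG hairpin DNA probe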
# Target sequence (Q96T88 whole entry, looked up, the tested form may be a part): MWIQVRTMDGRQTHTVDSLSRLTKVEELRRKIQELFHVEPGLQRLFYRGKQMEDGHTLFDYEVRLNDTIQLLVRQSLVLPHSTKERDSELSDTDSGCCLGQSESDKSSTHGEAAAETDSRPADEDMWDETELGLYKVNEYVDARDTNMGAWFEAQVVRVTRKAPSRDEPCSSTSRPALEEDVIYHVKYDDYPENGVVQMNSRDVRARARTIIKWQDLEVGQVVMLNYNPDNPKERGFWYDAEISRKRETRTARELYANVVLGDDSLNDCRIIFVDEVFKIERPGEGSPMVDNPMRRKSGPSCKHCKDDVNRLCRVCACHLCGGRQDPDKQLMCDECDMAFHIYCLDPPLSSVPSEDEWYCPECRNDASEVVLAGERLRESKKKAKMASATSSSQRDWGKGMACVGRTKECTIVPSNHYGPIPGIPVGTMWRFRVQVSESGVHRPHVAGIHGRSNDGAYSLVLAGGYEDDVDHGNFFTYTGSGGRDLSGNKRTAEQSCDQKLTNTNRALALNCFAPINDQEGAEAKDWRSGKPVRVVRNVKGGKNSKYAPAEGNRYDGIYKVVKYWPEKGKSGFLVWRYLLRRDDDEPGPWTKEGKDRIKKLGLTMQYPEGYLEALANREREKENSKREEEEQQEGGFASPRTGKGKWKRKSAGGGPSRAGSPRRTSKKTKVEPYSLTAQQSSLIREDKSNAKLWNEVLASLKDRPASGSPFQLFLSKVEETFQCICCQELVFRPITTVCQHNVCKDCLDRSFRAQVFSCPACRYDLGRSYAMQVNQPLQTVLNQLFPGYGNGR
# proKLK7 act conf: proKLK7 zymogen activators, confirmation, biochemical, fluorescence intensity, triplicate. shares compounds with proKLK7 act. purified proKLK7, EDANS-DABCYL substrate fluorescence; scaled: vehicle 0, mature enzyme 100. activation, % at 7 µM. 3,200 compounds, 68% hits. AID 686949, 2013;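 active = activation, as change over the incubation, above the mean of all tested compounds plus 3 SD, cut at about 13% in these data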
# EDANS interfere: EDANS-DABCYL substrate optical interference, artefact control for kallikrein-7 zymogen activator project, biochemical, fluorescence intensity, high throughput | 3,200 compounds, 80% hits | AID 686952, 2013 | no enzyme, 4 h; solvent 0%, active enzyme control 100% | shares compounds with proKLK7 act | activation, % at 7 µM;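 active = activation above the all-compound mean plus 3 SD, ignoring values outside control-based bounds, cut at about 4.8% in these data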;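 note: value is the 4 h activation minus the activation read at time zero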
# EDANS interf: counter-screen for kallikrein-7 activators: EDANS-DABCYL interference, dose response | shares compounds with proKLK7 act | EC50, µM | 250 compounds, 20% hits | AID 720493 | EDANS-DABCYL peptide fluorescence interference, no enzyme;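 active = compounds that raise the fluorescence signal in this interference counterscreen, with EC50 at or below 10 µM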;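 note: intact quenched peptide substrate alone read at 355 nm excitation and 520 nm emission; signal is fluorescence gain from T0 to T4 after four hours at room temperature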
# Numbers stand for hits; – = inactive; · = no result shown. Sampled rows, rich in hits. Any-hit rate of the full collection: about 3.1%.
SMILES,Rin1-Abl PPI inh,LEDGF integ inh,Neddyl block,proKLK7 act,MBD2 inh,UHRF1 MBD2 ctr,proKLK7 act conf,EDANS interfere,others
Nc1ccc(-c2nc3c(Cl)cc(N)cc3[nH]2)cc1,–,–,·,42,–,–,79,69,
CC(=O)Nc1cc2c(ccc3ccccc32)oc1=O,–,–,·,23,–,–,48,57,
CCCSc1nnc(NC(=O)CSc2sc3c(O)cc(=O)[nH]c3c2C#N)s1,–,–,–,–,–,–,·,·,
COc1cc(-c2cnc3c(NC=O)cc(-c4ccc(N5CCN(C)CC5)cc4)cn23)cc(OC)c1OC,–,–,–,–,–,–,·,·,
CC(=O)Nc1ccc2c(c1)C(=O)c1ccccc1C2=O,–,–,–,–,–,–,·,·,
Cc1ccc(-n2c(Cc3cccs3)nnc2SCc2ccc([N+](=O)[O-])cc2)cc1,·,–,·,–,–,–,·,·,
Nc1ncnc2c1ncn2[C@@H]1O[C@H](CNCc2ccccc2)[C@@H](O)[C@H]1O,–,·,–,·,·,·,·,·,
Cc1ccc2nc(N3CCN(CCO)CC3)nc(-c3ccccc3)c2c1,–,–,·,21,–,–,–,4.1,
CNc1cc(C)c(C#N)c2nc3ccccc3n12,–,–,·,33,–,–,93,77,
CCCCn1nnnc1C1(C)CCC(=O)N1c1ccc(N2CCOCC2)cc1 (configuration not stated),·,–,–,–,–,–,·,·,
CCN1C(=O)c2cccc3c(S(=O)(=O)N4CCCC4C(=O)O)ccc1c23 (configuration not stated),–,–,·,37,–,–,22,24,
Cc1ccccc1NC(=O)CCS(=O)(=O)c1cccc2nonc12,–,–,–,–,–,–,·,·,
O=C(Nc1cccc(NC(=O)c2ccccc2Cl)c1)c1ccco1,–,–,–,–,–,–,·,·,
O=C(CN1C(=O)NC2(CCCC2)C1=O)Oc1ccc2ccc(=O)oc2c1,–,–,·,67.0,–,–,63.1,71.6,
COc1ccc(C2CC(c3ccncc3)=NN2c2ccc(S(N)(=O)=O)cc2)cc1 (configuration not stated),–,–,·,91,–,–,–,8.8,
C[C@]12c3[nH]c4cc(-c5ccco5)ccc4c3CCN1C(=O)[C@@H](CC(=O)NCc1cccc(C(F)(F)F)c1)C[C@@H]2C(=O)N1CCOCC1,–,–,·,16,–,–,–,–,
CNC(=S)N/N=C/c1c(Cl)cccc1Cl,–,–,–,–,–,–,·,·,
COc1ccc(-n2c(O)c(/C=N/NS(=O)(=O)c3cccc([N+](=O)[O-])c3)c3ccccc3c2=O)cc1OC,–,–,–,24,–,–,77,67,
Cc1nnsc1SCCNC(=O)c1c(F)cccc1F,–,–,–,–,–,–,·,·,
COc1ccc(C(=O)n2cc(C(=O)c3cc(C)ccc3O)cn2)cc1,–,–,–,–,–,–,·,·,
COc1cccc(OC)c1C(=O)OCC(=O)NC1CCCCCC1,–,–,–,–,–,–,·,·,
COc1ccccc1N1CCN(C(=O)CCC(=O)Nc2nnc(C(C)C)s2)CC1,–,–,–,–,–,–,·,·,
CC1(C)CC(=O)C(C=Nc2cccnc2/N=C/C2=C(O)CC(C)(C)CC2=O)=C(O)C1,–,–,–,25,–,–,–,–,
